# Laboratory results: PubChem BioAssay (NCATS)
# Inconclusive results are not listed. Unmarked numbers belong to inactive results. Activity calls are given as the source filed them. The call rests on the fitted dose curve; in most records, active means well fitted inhibition curve with a large enough effect; inconclusive means small, poorly fitted or top-dose-only effect; inactive means no such curve, though single readings can be large or run the other way. Where a SMILES comes first, the peptide text is derived from it. [ ]: non-standard residue; d: D form. ξ: configuration not given here. ξLac(3-iPr) = CC(C)CC(O)C(=O)O; NMeV = CN[CH](C(=O)O)C(C)C; βAla = NCCC(=O)O
# Test: Primary qHTS for inhibitors of nuclear receptor binding SET domain protein 2 (NSD2) in an RCH-ACV wild type WT cells (2C) (AID 1645877); further: nearly all actives have a fitted effect of over 70% in size
# Details: RCH-ACV (leukaemia line) NSD2 WT (2C) viability, CellTiter-Glo, 72 h; series mostly up to 44.9 µM; activity change, negative = cell killing: at the top concentration
# On the % scale 0 is the no-effect control and ±100 the full control effect; potency means the concentration at half of the fitted maximal effect.
Structure (SMILES),"activity change, negative = cell killing",outcome,Potency
CC(C)CC1OC(=O)C2CCCN2C(=O)CCNC(=O)C(Cc2ccccc2)NC(=O)C(C(C)C)N(C)C(=O)C(C(C)C)N(C)C1=O (centres undefined) (cyclo([ξLac(3-iPr)][NMeV][NMeV]F[βAla]P); configuration not given here),-17.6% [at 17.3 µM],,
C=CC1C(OC2OC(CO)C(O)C(O)C2O)OC=C2C(=O)N3C(C(=O)O)Cc4c([nH]c5ccccc45)C3CC21 (centres undefined),-0.839% [at 17.3 µM],,
CC(=O)N[C@@H](CCCCN)C(=O)N(C)[C@@H](CC(C)C)C(=O)N[C@H](C(=O)N(C)[C@@H](Cc1ccccc1)C(=O)N[C@H](Cc1ccccc1)C(N)=O)C(C)C,,inactive [at 4.96 µM],
COc1cc([C@H]2c3cc(O)c(OC)cc3C[C@@H](CO[C@@H]3O[C@H](CO)[C@@H](O)[C@H](O)[C@H]3O)[C@@H]2CO)ccc1O,,inactive [at 17.3 µM],
Cn1cc(S(=O)(=O)c2ccc(Cl)cc2)c2cccc(N3CCNCC3)c21,,,11.5 µM (active)
CC1=C(C)C(=O)OC(C(C)C2CCC3C4C5OC5C5(O)CC(OC6OC(CO)C(OC7OC(C)C(O)C(O)C7O)C(O)C6O)CC(O)C5(C)C4CCC23C)C1 (centres undefined),,inactive [at 17.3 µM],
COc1cc(N2CCOCC2)ccc1Nc1ncc(Cl)c(Nc2ccccc2NS(C)(=O)=O)n1,,,1.83 µM (active)
CC1CC(O)/C=C/C(O)C(O)CC(=O)Cc2c(Cl)c(O)cc(O)c2C(=O)O1 (centres undefined),-2.18%,,
N#Cc1c(Oc2ccc(F)c(NC(=O)Cc3cccc(C(F)(F)F)c3)c2)ccc2nc(NC(=O)C3CC3)sc12,,,1.15 µM (active)
C/C=C/C=C/C(=O)N1CC[C@]23c4ccccc4N[C@H]4N(C)c5cccc6c5[C@@]42CCN([C@H]6C2OC2(C)C)[C@H]13 (some centres undefined),-28.2% [at 17.3 µM],,
O=C1NC2CCc3nc4ccccc4c(=O)n3C2=Nc2ccccc21 (centres undefined),,inactive,
OCC(CO[C@@H]1O[C@H](CO)[C@@H](O)[C@H](O)[C@H]1O)c1ccc2c(c1)OCO2 (some centres undefined),4.49%,,
C=C1[C@H](OC(C)=O)[C@H]2[C@@H](OC(C)=O)[C@](C)(OC(C)=O)C[C@]2(OC(C)=O)C(=O)[C@H](C)/C=C/C(C)(C)C(=O)[C@H](OC(=O)C(C)CC)[C@H]1OC(C)=O (some centres undefined),,inactive [at 17.3 µM],
CC1(C)CC2=C3C=CC4C5(C)CCC(O)C(C)(C)C5CCC4(C)C3(C)CCC2(C)C(O)C1 (centres undefined),-17.1% [at 17.3 µM],,
CC(O)CCC1C(CO[C@@H]2O[C@H](CO)[C@@H](O)[C@H](O)[C@H]2O)CC(O)CC1(C)C (some centres undefined),2.34%,,
CCCC(=O)O[C@@H]1[C@@H]2[C@@H](OC(C)=O)[C@]3(C)C(=O)[C@H]4[C@@H](OC(C)=O)C(C)(C)C[C@H]4[C@]3(C)C(=O)[C@@]2(OC(C)=O)C[C@@H]1C,-21.6% [at 17.3 µM],,
CC1C(=O)CC2C3CCC(C(=O)O)C12CC3(C)CO (centres undefined),-28.8%,,
CC(=O)O[C@@H]1c2c(C)coc2C(=O)[C@@]23O[C@@H]2CC[C@H](C)[C@@]13C,-24.5%,,
N[C@H]1Cc2ccccc2N(O)C1=O,,,12.9 µM (active)
CNC(=O)c1ccccc1Nc1nc(Nc2ccc3c(c2OC)CCC[C@@H](N2CCN(CCO)CC2)C3)ncc1Cl,,,6.61 µM (active)

Structure (SMILES),"activity change, negative = cell killing",outcome,Potency
COc1ccc(-c2ccc3c(N4CCOCC4)nc(N4CC(C)OC(C)C4)nc3n2)cc1CO (centres undefined),,,0.291 µM (active)
COc1cc(Nc2nc3c(s2)CCCC3c2ccc(F)cc2)ccc1-n1cnc(C)c1 (centres undefined),,,10.3 µM (active)
CCCC(=O)NCCc1csc(-c2ccc(Cl)cc2)n1,,,18.3 µM (active)
C/C(=C/CO)CC[C@@H]1[C@@](C)(O)CCC2C(C)(C)CCC[C@]21C (some centres undefined),-23.8%,,
Cc1cccc(C)c1-n1c(=O)c2cnc(Nc3ccc(N4CCN(C)CC4)cc3)nc2n2c3ccccc3nc12,,,0.258 µM (active)
O=C(O)/C=C/c1cc2c(cc1O[C@@H]1O[C@H](CO)[C@@H](O)[C@H](O)[C@H]1O)OCO2,-4.06%,,
CC(C)(C)Nc1nc2cc(Cl)c(Cl)cc2nc1S(C)(=O)=O,,,0.409 µM (active)
C[C@@H]1N[C@H]2N(C1=O)c1ccccc1[C@@]2(O)C[C@@H]1C(=O)N[C@@H](C)c2nc3ccccc3c(=O)n21,-21.8% [at 17.3 µM],,
COc1c2c(c(C)c3c1C(=O)OC3)O[C@@]1(C)CCC3(C(C)(C)O)OC(=O)CC[C@]3(C)[C@H]1C2 (some centres undefined),-25.2% [at 17.3 µM],,
COC(=O)c1ccnc(-c2cc(C(=O)NCCc3ccccc3)ccn2)c1,-5.1%,,
CC12CCC3c4ccc(OC5OC(C(=O)O)C(O)C(O)C5O)cc4CCC3C1CCC2O (centres undefined),,inactive,
COc1ncc2cc(C(=O)Nc3cc(C(=O)NCc4cccc(Cl)c4)ccc3Cl)c(=O)[nH]c2n1,,,5.8 µM (active)
C=CC(=O)N1CCN(C(=O)CNc2cc(I)c(Cl)cc2O)CC1,,,5.15 µM (active)
O=C(O)c1cn(C2CC2)c2cc(N3C[C@@H]4C[C@H]3CN4)c(F)cc2c1=O,-25.9%,,
NC(=O)Nc1cc(-c2cccc(F)c2)sc1C(=O)NC1CCCNC1 (centres undefined),,,0.0817 µM (active)
CC1(C)CC[C@]2(C(=O)O[C@@H]3O[C@H](CO)[C@@H](O)[C@H](O)[C@H]3O)CC[C@]3(C)C(=CCC4[C@@]5(C)CC[C@H](O[C@@H]6O[C@H](C(=O)O)[C@@H](O)[C@H](O)[C@H]6O)[C@@](C)(CO)C5CC[C@]43C)C2C1 (some centres undefined),4.55% [at 9.23 µM],,
COc1ccc(Oc2cc(C)c(-c3csc(NC(=O)c4ccncc4)n3)c(C)c2)cc1,,,0.916 µM (active)
Cc1cccc2c1NC(=O)C2(c1ccc(O)cc1)c1ccc(O)cc1,,,8.17 µM (active)
COC1CC(O[C@H]2CC[C@@]3(C)C(CCC4C3[C@H](OC(C)=O)[C@@H](OC(=O)/C=C/c3ccccc3)[C@]3(C)C(C(C)=O)CC[C@]43O)C2)OC(C)C1OC1CC(OC)C(OC2CC(OC)C(OC3OC(C)C(OC4OC(CO)C(O)C(O)C4O)C(OC)C3O)C(C)O2)C(C)O1 (some centres undefined),-29.1% [at 9.23 µM],,
